Experimental findings from article PMC7862700, “An all-to-all approach to the identification of sequence-specific readers for epigenetic DNA modifications on cytosine” are described below.

Common to all, as to assay: DAPPL (digital affinity profiling via proximity ligation, sequencing); 10 mM Tris-HCl pH 7.5, 50 mM NaCl, 1 mM DTT, 4% glycerol, room temperature, 30 min; GST-TFs on glutathione beads, 16-mer random dsDNA library, 0.1% formaldehyde crosslink after washing; high values mean tight binding
The target of assay [1] is T1, FEV (Homo sapiens, UniProt Q99581 1-238).
T1 sequence: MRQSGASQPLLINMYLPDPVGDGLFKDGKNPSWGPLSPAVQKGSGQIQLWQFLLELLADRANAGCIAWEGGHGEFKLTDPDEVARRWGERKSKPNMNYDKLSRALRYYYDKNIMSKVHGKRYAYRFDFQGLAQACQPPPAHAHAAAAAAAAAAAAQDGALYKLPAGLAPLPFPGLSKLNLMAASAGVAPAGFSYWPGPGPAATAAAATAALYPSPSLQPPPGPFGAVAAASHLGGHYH
The following applies: protein: recombinant; tags: N-terminal GST; dsDNA, one strand shown. In outline:
(§1)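 Pools were built from human transcription factors expressed in yeast as GST fusions, captured on glutathione beads and DNA-barcoded, along with a tag-only sample. Incubation with 200 nmole of a 16-mer random double-stranded DNA library lasted 30 min at room temperature in Tris/NaCl/DTT/glycerol buffer, and was followed by washing, 0.1% formaldehyde crosslinking, proximity ligation, PCR amplification and Illumina NextSeq500 sequencing. Binding signal is the quotient of each hexamer's read frequency for a factor and its frequency for the tag-only sample.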

Assay [2] addresses ETV5 (Homo sapiens, UniProt P41161 1-510). Particulars: protein: recombinant; tags: N-terminal GST; dsDNA, one strand shown. In outline: as §1
Assay [3] deals with HSF1 (Homo sapiens, UniProt Q00613 1-529). Particulars: protein: recombinant; tags: N-terminal GST; chain copies: 3; dsDNA, one strand shown. The method, boiled down:
as §1

Assay [4] addresses T2, SPIC (Homo sapiens, UniProt Q8N5J4 1-248).
T2 sequence: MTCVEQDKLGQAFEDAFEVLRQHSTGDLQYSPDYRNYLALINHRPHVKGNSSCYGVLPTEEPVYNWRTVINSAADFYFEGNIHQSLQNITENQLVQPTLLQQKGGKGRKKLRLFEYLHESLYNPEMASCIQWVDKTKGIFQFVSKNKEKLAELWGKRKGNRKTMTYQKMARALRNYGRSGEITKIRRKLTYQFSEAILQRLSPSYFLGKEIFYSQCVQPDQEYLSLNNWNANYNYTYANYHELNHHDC
The following applies: protein: recombinant; tags: N-terminal GST; dsDNA, one strand shown. The method, boiled down: as §1

Assay [5] addresses ELF4 (Homo sapiens, UniProt Q99607 1-663). The following applies: protein: recombinant; tags: N-terminal GST; dsDNA, one strand shown. The method, boiled down:
as §1

Assay [6] concerns the target T3, ELK4 (Homo sapiens, UniProt P28324-2 1-405).
T3 sequence: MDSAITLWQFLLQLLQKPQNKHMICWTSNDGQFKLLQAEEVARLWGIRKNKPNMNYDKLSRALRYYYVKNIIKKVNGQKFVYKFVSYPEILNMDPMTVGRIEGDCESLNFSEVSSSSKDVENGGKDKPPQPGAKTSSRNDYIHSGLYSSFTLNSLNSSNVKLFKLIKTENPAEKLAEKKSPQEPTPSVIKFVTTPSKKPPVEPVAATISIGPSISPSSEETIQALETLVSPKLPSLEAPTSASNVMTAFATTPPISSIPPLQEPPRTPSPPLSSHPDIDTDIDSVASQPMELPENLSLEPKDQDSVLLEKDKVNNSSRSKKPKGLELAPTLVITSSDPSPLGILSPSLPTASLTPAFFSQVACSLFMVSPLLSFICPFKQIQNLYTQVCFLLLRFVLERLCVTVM
Particulars: protein: recombinant; tags: N-terminal GST; dsDNA, one strand shown. The method, boiled down: as §1

Assay [7] concerns the target T4, ETV2 (Homo sapiens, UniProt O00321 1-342).
T4 sequence: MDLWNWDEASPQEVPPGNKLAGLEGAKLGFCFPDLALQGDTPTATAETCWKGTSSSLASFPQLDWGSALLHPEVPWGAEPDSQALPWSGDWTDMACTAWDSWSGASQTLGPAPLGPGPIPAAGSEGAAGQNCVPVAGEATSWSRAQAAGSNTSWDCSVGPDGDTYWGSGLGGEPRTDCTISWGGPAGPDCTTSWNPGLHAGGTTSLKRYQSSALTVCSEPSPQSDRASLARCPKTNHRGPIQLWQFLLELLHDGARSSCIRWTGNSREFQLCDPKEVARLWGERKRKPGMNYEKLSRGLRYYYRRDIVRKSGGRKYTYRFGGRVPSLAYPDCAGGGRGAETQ
Particulars: protein: recombinant; tags: N-terminal GST; dsDNA, one strand shown. In outline: as §1

Assay [8] deals with T5, ELF3 (Homo sapiens, UniProt P78545 1-371).
T5 sequence: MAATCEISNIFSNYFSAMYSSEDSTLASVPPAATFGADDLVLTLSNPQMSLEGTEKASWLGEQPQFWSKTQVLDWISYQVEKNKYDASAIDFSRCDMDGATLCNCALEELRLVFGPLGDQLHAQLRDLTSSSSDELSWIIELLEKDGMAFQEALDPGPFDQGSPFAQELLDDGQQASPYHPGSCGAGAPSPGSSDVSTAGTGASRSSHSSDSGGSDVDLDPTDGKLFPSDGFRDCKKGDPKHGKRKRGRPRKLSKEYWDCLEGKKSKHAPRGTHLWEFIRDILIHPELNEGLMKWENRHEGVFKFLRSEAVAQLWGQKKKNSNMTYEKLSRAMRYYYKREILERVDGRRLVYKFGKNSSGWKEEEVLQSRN
The following applies: protein: recombinant; tags: N-terminal GST; dsDNA, one strand shown. The method, boiled down: as §1

In assay [9] the target is CRX (Homo sapiens, UniProt O43186 1-299). Particulars: protein: recombinant; tags: N-terminal GST; dsDNA, one strand shown. In outline:
as §1

In assay [10] the target is ETV1 (Homo sapiens, UniProt P50549 1-477). Particulars: protein: recombinant; tags: N-terminal GST; dsDNA, one strand shown. The method, boiled down:
as §1

The target of assay [11] is T6, ERF (Homo sapiens, UniProt P50548 1-548).
T6 sequence: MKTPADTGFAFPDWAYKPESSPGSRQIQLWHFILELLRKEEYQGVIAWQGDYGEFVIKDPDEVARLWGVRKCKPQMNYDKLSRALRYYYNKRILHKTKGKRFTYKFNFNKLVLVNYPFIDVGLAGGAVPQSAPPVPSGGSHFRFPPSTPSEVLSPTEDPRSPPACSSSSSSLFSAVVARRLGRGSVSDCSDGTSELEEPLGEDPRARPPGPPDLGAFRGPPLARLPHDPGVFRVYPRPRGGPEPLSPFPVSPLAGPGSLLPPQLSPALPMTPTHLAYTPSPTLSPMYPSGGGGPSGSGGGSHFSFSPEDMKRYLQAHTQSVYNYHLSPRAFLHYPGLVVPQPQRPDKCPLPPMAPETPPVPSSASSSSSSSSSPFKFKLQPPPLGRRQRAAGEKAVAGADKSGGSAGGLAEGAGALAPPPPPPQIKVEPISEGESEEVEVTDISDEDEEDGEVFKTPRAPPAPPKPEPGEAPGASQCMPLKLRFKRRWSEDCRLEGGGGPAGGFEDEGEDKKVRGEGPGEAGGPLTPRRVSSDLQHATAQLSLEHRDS
The following applies: protein: recombinant; tags: N-terminal GST; dsDNA, one strand shown. The method, boiled down: as §1

Assay [12] has as its target T7, ETV3L (Homo sapiens, UniProt Q6ZN32 1-361).
T7 sequence: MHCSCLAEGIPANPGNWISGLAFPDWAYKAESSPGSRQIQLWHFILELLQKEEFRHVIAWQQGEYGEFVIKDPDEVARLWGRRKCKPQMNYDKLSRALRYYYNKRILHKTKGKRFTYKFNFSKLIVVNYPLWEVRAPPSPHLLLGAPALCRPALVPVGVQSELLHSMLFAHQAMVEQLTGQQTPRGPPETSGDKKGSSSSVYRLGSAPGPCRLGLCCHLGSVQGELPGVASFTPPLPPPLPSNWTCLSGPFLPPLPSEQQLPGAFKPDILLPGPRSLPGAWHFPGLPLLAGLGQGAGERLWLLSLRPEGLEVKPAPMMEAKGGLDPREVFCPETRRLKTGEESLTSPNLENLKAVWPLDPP
Particulars: protein: recombinant; tags: N-terminal GST; dsDNA, one strand shown. In outline:
as §1

Assay [13] deals with T8, ETS2 (Homo sapiens, UniProt P15036 1-469).
T8 sequence: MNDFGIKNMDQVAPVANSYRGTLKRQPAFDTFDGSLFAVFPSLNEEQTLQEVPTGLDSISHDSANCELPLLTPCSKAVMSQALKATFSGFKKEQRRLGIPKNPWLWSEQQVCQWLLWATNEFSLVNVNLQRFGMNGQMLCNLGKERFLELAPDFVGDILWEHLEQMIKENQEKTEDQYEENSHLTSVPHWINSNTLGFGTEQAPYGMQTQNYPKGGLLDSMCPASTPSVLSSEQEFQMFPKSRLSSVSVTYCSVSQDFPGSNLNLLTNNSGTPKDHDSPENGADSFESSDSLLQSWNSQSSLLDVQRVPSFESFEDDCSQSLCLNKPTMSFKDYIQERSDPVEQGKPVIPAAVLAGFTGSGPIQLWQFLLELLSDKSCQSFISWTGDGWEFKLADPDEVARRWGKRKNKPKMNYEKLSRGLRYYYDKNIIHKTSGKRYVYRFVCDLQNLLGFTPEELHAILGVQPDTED
Particulars: protein: recombinant; tags: N-terminal GST; dsDNA, one strand shown. The method, boiled down:
as §1

The target in assay [14] is T9, SPDEF (Homo sapiens, UniProt O95238 1-335).
T9 sequence: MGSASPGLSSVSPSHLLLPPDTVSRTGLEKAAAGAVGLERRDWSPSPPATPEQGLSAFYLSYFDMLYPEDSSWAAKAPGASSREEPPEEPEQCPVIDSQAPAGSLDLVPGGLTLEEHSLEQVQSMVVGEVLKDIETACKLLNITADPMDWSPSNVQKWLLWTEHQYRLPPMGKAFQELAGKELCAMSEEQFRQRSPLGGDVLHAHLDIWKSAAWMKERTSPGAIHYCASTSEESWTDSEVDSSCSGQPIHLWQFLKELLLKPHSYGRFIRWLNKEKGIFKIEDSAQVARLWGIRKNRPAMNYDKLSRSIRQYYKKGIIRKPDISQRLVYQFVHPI
Particulars: protein: recombinant; tags: N-terminal GST; dsDNA, one strand shown. The method, boiled down: as §1

Assay [15] deals with T10, ETV7 (Homo sapiens, UniProt Q9Y603 1-341).
T10 sequence: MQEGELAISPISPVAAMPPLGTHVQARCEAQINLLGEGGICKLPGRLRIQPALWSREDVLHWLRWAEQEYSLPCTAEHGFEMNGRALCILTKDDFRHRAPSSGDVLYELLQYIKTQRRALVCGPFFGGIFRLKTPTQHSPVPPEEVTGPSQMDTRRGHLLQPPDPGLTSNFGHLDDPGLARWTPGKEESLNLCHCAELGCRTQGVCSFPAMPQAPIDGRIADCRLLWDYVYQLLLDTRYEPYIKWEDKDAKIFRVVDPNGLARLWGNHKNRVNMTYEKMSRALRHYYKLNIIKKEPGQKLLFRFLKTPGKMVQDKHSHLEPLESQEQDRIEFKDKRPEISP
The following applies: protein: recombinant; tags: N-terminal GST; dsDNA, one strand shown. In outline:
as §1

Assay [16] addresses T11, ELF5 (Homo sapiens, UniProt Q9UKW6-2 1-255).
T11 sequence: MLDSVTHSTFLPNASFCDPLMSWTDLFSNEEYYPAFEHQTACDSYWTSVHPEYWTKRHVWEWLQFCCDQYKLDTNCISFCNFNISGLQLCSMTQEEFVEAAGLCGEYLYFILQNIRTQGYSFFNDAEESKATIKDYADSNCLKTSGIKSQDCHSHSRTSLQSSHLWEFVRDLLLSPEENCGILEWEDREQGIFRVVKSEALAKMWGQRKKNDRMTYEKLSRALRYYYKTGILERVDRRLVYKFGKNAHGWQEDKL
Particulars: protein: recombinant; tags: N-terminal GST; dsDNA, one strand shown. In outline:
as §1

Assay [17] addresses T12, ETV3 (Homo sapiens, UniProt P41162-2 1-143).
T12 sequence: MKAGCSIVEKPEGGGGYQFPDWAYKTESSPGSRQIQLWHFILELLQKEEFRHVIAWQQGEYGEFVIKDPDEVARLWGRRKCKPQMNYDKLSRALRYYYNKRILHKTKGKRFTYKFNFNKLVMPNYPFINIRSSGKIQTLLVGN
The following applies: protein: recombinant; tags: N-terminal GST; dsDNA, one strand shown. The method, boiled down: as §1

The target in assay [18] is ETV6 (Homo sapiens, UniProt P41212 1-452). Particulars: protein: recombinant; tags: N-terminal GST; dsDNA, one strand shown. In outline:
as §1

CRX, sequence (O43186 whole entry): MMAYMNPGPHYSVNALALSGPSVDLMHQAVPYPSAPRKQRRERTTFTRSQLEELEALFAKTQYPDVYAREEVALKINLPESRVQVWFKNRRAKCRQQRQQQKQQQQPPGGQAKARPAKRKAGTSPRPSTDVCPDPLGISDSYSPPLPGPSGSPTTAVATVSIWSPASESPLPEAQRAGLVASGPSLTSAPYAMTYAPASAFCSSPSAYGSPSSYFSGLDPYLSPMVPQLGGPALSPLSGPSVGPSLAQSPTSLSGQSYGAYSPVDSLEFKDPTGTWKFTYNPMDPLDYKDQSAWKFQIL
ELF4, sequence (Q99607 whole entry): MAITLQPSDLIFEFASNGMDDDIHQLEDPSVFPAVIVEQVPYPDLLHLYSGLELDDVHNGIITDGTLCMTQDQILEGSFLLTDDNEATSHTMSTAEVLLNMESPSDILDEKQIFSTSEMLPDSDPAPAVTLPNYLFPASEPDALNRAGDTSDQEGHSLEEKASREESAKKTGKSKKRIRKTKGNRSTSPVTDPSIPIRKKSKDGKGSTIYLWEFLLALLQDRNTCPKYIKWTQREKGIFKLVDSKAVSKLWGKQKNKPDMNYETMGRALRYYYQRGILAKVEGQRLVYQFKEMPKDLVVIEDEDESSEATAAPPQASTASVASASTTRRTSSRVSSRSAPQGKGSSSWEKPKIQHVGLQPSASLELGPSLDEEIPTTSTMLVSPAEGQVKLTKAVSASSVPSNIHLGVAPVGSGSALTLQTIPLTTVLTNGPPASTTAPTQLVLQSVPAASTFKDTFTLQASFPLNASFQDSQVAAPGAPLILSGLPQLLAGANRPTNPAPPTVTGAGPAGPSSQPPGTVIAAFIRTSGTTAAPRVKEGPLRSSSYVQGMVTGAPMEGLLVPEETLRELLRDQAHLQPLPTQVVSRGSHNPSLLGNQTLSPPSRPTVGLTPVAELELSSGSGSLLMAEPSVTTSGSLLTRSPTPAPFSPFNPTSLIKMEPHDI
ETV6, sequence (P41212 whole entry): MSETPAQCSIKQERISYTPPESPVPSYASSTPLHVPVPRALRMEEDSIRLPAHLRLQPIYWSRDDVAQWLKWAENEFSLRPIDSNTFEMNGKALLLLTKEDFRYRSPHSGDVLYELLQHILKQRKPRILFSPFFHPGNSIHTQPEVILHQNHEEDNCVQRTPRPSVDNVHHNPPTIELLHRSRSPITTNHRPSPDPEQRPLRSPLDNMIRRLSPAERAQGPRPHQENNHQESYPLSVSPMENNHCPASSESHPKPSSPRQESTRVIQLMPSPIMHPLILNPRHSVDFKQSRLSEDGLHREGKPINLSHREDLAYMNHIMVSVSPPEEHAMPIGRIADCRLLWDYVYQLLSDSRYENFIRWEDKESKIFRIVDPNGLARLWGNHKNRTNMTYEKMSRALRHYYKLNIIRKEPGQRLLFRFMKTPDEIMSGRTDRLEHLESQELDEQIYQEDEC
ETV1, sequence (P50549 whole entry): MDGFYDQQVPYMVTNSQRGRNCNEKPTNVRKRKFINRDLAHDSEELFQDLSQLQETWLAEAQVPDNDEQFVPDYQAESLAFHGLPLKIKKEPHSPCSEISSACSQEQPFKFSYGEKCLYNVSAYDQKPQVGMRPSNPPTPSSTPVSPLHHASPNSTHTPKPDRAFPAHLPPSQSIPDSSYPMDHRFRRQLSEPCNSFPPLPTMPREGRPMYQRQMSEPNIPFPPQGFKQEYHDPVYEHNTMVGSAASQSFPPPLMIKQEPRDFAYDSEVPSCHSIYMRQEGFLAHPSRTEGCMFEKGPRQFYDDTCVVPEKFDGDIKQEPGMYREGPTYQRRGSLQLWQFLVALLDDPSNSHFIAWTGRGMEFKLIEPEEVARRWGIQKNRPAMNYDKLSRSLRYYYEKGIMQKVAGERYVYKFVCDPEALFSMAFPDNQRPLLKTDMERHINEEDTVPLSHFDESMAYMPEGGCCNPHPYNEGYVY
ETV5, sequence (P41161 whole entry): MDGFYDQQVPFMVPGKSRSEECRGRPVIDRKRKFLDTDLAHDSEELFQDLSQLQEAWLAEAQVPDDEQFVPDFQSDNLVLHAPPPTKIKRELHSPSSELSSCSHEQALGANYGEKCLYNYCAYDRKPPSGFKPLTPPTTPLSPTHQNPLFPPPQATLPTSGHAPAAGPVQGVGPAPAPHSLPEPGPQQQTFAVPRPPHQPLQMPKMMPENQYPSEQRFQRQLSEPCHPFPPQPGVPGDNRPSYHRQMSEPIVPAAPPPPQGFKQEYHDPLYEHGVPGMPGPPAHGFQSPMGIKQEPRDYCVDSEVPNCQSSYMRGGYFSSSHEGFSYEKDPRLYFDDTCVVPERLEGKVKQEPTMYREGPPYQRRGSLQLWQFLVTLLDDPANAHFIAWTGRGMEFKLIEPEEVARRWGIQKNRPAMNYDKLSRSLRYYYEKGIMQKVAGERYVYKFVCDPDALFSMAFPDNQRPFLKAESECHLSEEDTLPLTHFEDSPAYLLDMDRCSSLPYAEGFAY
HSF1, sequence (Q00613 whole entry): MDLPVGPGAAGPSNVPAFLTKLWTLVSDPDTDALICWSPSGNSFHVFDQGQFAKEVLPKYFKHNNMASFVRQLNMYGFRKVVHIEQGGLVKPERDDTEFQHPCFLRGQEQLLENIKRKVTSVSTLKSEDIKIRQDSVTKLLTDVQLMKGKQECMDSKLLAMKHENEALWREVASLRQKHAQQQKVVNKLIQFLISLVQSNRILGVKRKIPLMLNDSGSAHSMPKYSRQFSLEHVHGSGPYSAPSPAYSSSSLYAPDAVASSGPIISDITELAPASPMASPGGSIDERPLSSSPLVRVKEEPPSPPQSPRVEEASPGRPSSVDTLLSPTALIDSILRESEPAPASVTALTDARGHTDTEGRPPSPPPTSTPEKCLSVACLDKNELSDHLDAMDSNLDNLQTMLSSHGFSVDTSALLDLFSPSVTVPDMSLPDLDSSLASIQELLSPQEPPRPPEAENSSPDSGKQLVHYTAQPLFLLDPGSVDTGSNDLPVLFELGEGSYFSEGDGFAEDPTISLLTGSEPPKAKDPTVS

For TGTTTC, the binding signal is 1.97 fold enrichment (6-mer frequency, TF over GST control) in assay [1]; 1.83 fold enrichment (6-mer frequency, TF over GST control) in assay [2]; 1.43 fold enrichment (6-mer frequency, TF over GST control) in [3]; 1.49 fold enrichment (6-mer frequency, TF over GST control) in assay [4]; 1.73 fold enrichment (6-mer frequency, TF over GST control) in assay [5]; 1.55 fold enrichment (6-mer frequency, TF over GST control) in [6]. In addition, the binding signal in assay [7] was 1.69 fold enrichment (6-mer frequency, TF over GST control); in [8], 1.68 fold enrichment (6-mer frequency, TF over GST control); in assay [9], 1.17 fold enrichment (6-mer frequency, TF over GST control); in assay [10], 1.84 fold enrichment (6-mer frequency, TF over GST control); in [11], 1.86 fold enrichment (6-mer frequency, TF over GST control); in [12], 1.84 fold enrichment (6-mer frequency, TF over GST control). Also, the binding signal in assay [13] was 1.79 fold enrichment (6-mer frequency, TF over GST control); in assay [14], 1.81 fold enrichment (6-mer frequency, TF over GST control); in assay [15] it was 1.89 fold enrichment (6-mer frequency, TF over GST control); in [16] it was 2.08 fold enrichment (6-mer frequency, TF over GST control); in [17], 1.83 fold enrichment (6-mer frequency, TF over GST control); in assay [18], 1.95 fold enrichment (6-mer frequency, TF over GST control).
